Screening results as filed in PubChem BioAssay.
Most compounds without a hit are left out; they make up all but 19% or so of the library.
HepG2 viability: kills HepG2 cells in TGF-b inhibitor counter-screen; HepG2 CAGA-GFP viability, ATP luminescence, 18 h; Potency, µM (highest dose often 46.1 µM), without a hit: top-dose activity change, negative = cytotoxicity, hits mostly cytotoxic; 410,000 tested, 0.76% active; AID 588856; note: potency is the fitted concentration of half-maximal effect
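CellTiter-Glo luminescence gave cytotoxicity after 18 hours at 37 degrees C. The cells were HepG2 CAGA-GFP in 1% FBS DMEM, stimulated with 500 pg/mL TGF-beta after compound addition. %Activity was normalised to no-cell wells (complete cell-killing) and DMSO (no toxicity), and curves were fitted and classified.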
DT40 TDP1 CPT: growth inhibition of DT40 Tdp1-/-;hTDP1 cells with camptothecin (screen for TDP1 inhibitors); chicken DT40 Tdp1-/-;hTDP1 cells + 20 nM CPT, ATP luminescence, 48 h; Potency, µM (doses to about 46.2 µM), for inactives: at the highest dose activity change, negative = growth inhibition, actives largely listed as inhibitors; 420,000 tested, 12% active; note: potency is the fitted concentration of half-maximal effect; % is set by controls: 0 for no effect and ±100 for the full control effect; nearly all actives have a fitted effect of over 55% in size
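Chicken DT40 Tdp1-/- cells complemented with human TDP1, 400 cells/well, exposed to compounds plus 20 nM camptothecin for at least 48 h at 37 C; viability read as ATP content by CellTiter-Glo luminescence.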
TGFb SMAD3 inh: TGF-b pathway inhibition; Potency, µM (titrated, usually from 46.1 µM), inactives show top-dose activity, negative = inhibition, most hits filed as inhibitors; 410,000 tested, 1.2% active; AID 588855; HepG2 CAGA-GFP TGF-b/SMAD3 reporter, GFP fluorescence, 18 h; TGF-beta stimulated, 500 pg/mL final; note: potency is the fitted concentration of half-maximal effect; % is set by controls: 0 for no effect and ±100 for the full control effect; nearly all actives have a fitted effect of over 65% in size
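TGF-beta reporter screen: HEPG2 CAGA-GFP, 1% FBS, 500 pg/mL TGF-beta final, 18 h; per-cell GFP summed per well; curves fitted and categorized by class.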
TDP1 cell noCPT: qHTS for Inhibitors of human tyrosyl-DNA phosphodiesterase 1 (TDP1): qHTS in cells in absence of CPT | Potency, µM (titrated, usually from 46.2 µM), for inactives: top-dose activity change, negative = growth inhibition, most hits filed as inhibitors | 420,000 tested, 15% active | DT40 Tdp1-/- hTDP1 cells, no CPT, ATP luminescence, 48 h; note: potency is the fitted concentration of half-maximal effect; % is set by controls: 0 for no effect and ±100 for the full control effect; nearly all actives have a fitted effect of over 55% in size
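Growth kinetics read by CellTiter-Glo luminescence after ≥48 hr at 37 °C. Cells: DT40 Tdp1-/- stably carrying human TDP1, 400 per well, compound exposure in the absence of CPT (DMSO vehicle).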
IL-1B inflam inh: inhibitors of inflammasome signaling (IL-1 beta secretion); THP-1 LPS/ATP IL-1B secretion, AlphaLISA, 16 h; active compounds read low; activity change, % at 57.5 µM; 360,000 tested, 4.7% active; AID 743279; in the data active = activity change below about -50%; inconclusive = mostly about -30% to -49%; note: % is set by controls: 0 for no effect and ±100 for the full control effect
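THP-1 cells pretreated 1 hr with compounds (up to 57.5 uM final), then stimulated with LPS (250 ng/mL final) plus ATP (1.25 mM final); secreted IL-1B measured by AlphaLISA after 16 hr, decreased signal indicating inhibition.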
ASM inhibitor: human S-ASM enzyme inhibition | placental ASM, HMU-PC fluorogenic substrate, 60 min | 340,000 tested, 0.006% active | Potency, µM (top dose mostly 57.5 µM), for the others: at the top dose activity change, negative = inhibition, usual class: inhibitors | P17405; note: potency is the fitted concentration of half-maximal effect
Target sequence (P17405 47-631 limits assumed): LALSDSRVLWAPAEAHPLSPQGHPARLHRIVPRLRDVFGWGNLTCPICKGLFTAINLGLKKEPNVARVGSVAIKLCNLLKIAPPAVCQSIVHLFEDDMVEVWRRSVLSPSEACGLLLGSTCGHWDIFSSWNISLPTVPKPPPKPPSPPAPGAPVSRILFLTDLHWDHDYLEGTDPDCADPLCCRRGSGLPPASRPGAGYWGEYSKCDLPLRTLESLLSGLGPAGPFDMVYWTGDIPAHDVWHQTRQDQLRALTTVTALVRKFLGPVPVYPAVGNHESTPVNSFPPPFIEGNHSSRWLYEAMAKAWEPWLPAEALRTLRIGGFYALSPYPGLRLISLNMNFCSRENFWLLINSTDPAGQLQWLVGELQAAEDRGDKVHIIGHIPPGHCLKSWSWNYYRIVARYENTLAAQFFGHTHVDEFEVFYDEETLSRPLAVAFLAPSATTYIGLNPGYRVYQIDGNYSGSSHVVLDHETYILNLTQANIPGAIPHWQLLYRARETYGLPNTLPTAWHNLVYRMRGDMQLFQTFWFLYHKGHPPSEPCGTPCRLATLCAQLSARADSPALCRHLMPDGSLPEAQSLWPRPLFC
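Human placenta-derived ASM preincubated with compound 10 min at room temperature, then reacted with 9 uM (final) fluorogenic HMU-PC substrate for 60 min at 37 C. Stop solution raises pH to 10; fluorescence read at Ex 386/Em 447 nm.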
Active calls of the source: *; ? = inconclusive; nt = no result given. Unless noted, calls come from the whole dose curve; as a rule, active = well fitted curve in the direction sought with a large enough effect; inconclusive = small, poorly fitted or top-dose-only effect, or another doubt; inactive = no such curve, though single readings can be large; an effect the other way counts as inactive or inconclusive.

SMILES	HepG2 viability	DT40 TDP1 CPT	TGFb SMAD3 inh	TDP1 cell noCPT	IL-1B inflam inh	ASM inhibitor
CN1CCN(c2ncc3nc(-c4ccc(Cl)cc4)c(=O)n(C)c3n2)CC1	nt	20.6µM*	nt	?	nt	nt
O=C(Nc1cccc(Cl)c1)NC1CC2CCC(C1)N2Cc1cccs1 (configuration not stated)	4.5%	20.6µM*	0.2%	25.9µM*	-15.7	2.7%
N#CCc1ccc(NC(=O)c2cc(S(=O)(=O)N3CCOCC3)ccc2Cl)cc1	-28.6%	16.4µM*	-3.4%	18.4µM*	23.0	-1.5%
COc1cc(NS(=O)(=O)c2ccc(NC(=S)NC(=O)c3sc4cc(F)ccc4c3Cl)cc2)nc(OC)n1	4.7%	-3.7%	-3.4%	-28.5%	-50.4*	-1.8%
CCC(C(=O)NCCC1=CCCCC1)n1nc(C)c2c(C)n(-c3ccccc3)nc2c1=O (configuration not stated)	-2.7%	?	?	25.9µM*	-0.1	1.4%
COc1ccc(N2CCN(CCCNC(=O)c3cc(Nc4ccc(OC)cc4OC)nc4ccccc34)CC2)cc1	-17.2%	23.1µM*	-16.8%	20.6µM*	nt	nt
COc1cc(/C=C(\C#N)C(N)=O)cc(CSc2nc3ccccc3s2)c1O	nt	14.6µM*	nt	14.6µM*	nt	nt
C=C(C(=O)O)c1ccc2ccccc2c1	-0.3%	13.9%	2.7%	9.4%	nt	nt
CCOC(=O)c1sc(N2C(=O)c3oc4cc(C)c(C)cc4c(=O)c3C2c2ccc(C)cc2)nc1C (configuration not stated)	-15.1%	11.8%	-1.3%	-3.3%	nt	nt
CCN(CC)CCN(Cc1cc2cc3c(cc2[nH]c1=O)OCCO3)C(=S)NCCCOC	-13.7%	-4.2%	0.9%	2.7%	9.2	29.9%
CCOC(=O)N1CCC(N(CCOC)C(=O)Nc2ccc(Cl)cc2)CC1	2.9%	?	-44.5%	14.6µM*	0.0	2.4%
CCNC(=S)NS(=O)(=O)c1ccc(F)cc1	-0.9%	11.1%	-0.4%	8.5%	8.3	-1.1%
CC(C)(C)OC(=O)N1CCC[C@H]1c1nnc(SC/C=C/c2ccccc2)o1	1.9%	?	?	23.1µM*	-14.6	-0.8%
COc1ccc(N2CC(NC(=O)C(c3ccccc3)c3ccccc3)CC2=O)cc1 (configuration not stated)	-3.0%	?	-5.9%	?	nt	nt
O=[N+]([O-])c1ccc2c(c1N1CCCCC1)=NC1(CCCCC1)[N+]=2[O-]	-58.1%	20.6µM*	-18.3%	20.6µM*	2.8	-1.8%
COc1cc(-c2nc3ccc4ccccc4c3c3c2CCC3)cc(OC)c1O	-98.0%	20.6µM*	11.2µM*	16.4µM*	-4.2	?
Cc1cc2oc(C(=O)Nc3sc4c(c3C(=O)NCC3CCCO3)CCCC4)cc(=O)c2cc1C (configuration not stated)	-10.8%	-0.5%	5.6%	-3.1%	nt	nt
O=C(c1ccc([N+](=O)[O-])cc1)N1CCN(c2ccc(Nc3ccccc3)nn2)CC1	8.9%	?	-16.3%	?	nt	nt
Cc1nn(-c2ccccc2)c(C)c1/C=N\N1CCN(c2ccc(Cl)cc2)CC1	-2.9%	18.4µM*	5.4%	10.3µM*	-16.0	-15.8%
C/C=C/C(=O)OCC(=O)Nc1ccc(SC(F)F)cc1	11.0%	-14.8%	-1.5%	3.4%	-12.1	6.7%
COc1ccc(S(=O)(=O)Nc2c(O)ccc3ccccc23)cc1OC	-2.8%	?	-55.5%	-24.8%	15.3	1.8%
N#C/C(=C\c1cccc(Br)c1)C(=O)N1CCCCC1	-180.1%	13µM*	?	11.6µM*	?	-1.5%
CCN1C(=O)[C@@H]2[C@@H](c3ccc(-c4cc(C(C)=O)cs4)cc3)N3CCC[C@@]3(C(=O)OC)[C@@H]2C1=O	-0.1%	?	3.0%	?	4.9	-3.6%
Cc1csc(NC(=O)c2cccs2)n1	-26.2%	-14.5%	7.7%	-22.9%	2.0	-2.3%
CC1=NN(c2nc(-c3ccc(C)cc3)cs2)C(=O)C1N=Nc1ccc(C(N)=O)cc1 (configuration not stated)	0.2%	4.61µM*	?	5.17µM*	39.5	-9.4%
SMILES	HepG2 viability	DT40 TDP1 CPT	TGFb SMAD3 inh	TDP1 cell noCPT	IL-1B inflam inh	ASM inhibitor
Cc1ccc(OCCOC(=O)c2cc(S(=O)(=O)N3CCCCC3)ccc2N2CCOCC2)cc1	-24.4%	16.4µM*	?	13µM*	0.6	-1.8%
c1ccc(CN2CCN(C(c3ccccc3)c3nnnn3Cc3ccccc3)CC2)cc1 (configuration not stated)	-28.9%	?	?	18.4µM*	-58.4*	-1.5%
CCO[C@@H]1OC(C(=O)N2CCN(Cc3ccc4c(c3)OCO4)CC2)=C[C@H](c2csc3ccccc23)[C@H]1CCCO	-18.5%	-88.6%	?	23.1µM*	?	-0.6%
OC(COCc1ccccc1)CN1CCCCC1 (configuration not stated)	-3.2%	10.6%	-2.1%	8.5%	13.7	-0.5%
CC(C)(C)OC(=O)N1CCC[C@@H]1C(=O)N1CCC[C@@H]1C(=O)NCc1ccccc1Cl	nt	-19.2%	nt	-26.2%	19.9	nt
Cc1nn(CC(=O)NNC(=O)c2cccc(Br)c2)c(C)c1[N+](=O)[O-]	-31.0%	3.2%	6.7%	4.6%	2.2	2.2%
Cc1ccc(NC(=O)NC(=O)CN2C(=O)NC3(CCCCCCC3)C2=O)c(C)c1	-2.7%	-24.7%	?	-15.3%	-1.6	-9.7%
CN(C)Cc1ccc(CNC(=O)COc2ccc3ccccc3c2)cc1	-24.0%	-26.6%	-16.9%	?	-14.0	19.4%
COc1ccc(S(=O)(=O)N2CCN(c3ccccn3)CC2)cc1OC	-19.0%	-21.2%	2.2%	-27.7%	41.4	-4.1%
COc1ccc(NC(=O)c2c(C)oc3ccc(O)c(CN4CCCCCC4)c23)cc1	-39.5%	20.6µM*	-25.5%	23.1µM*	nt	nt
COCCCCOc1cc2nc(N3CCCN(C)CC3)nc(NC3CCN(C)CC3)c2cc1OC	nt	12.6µM*	nt	11.2µM*	nt	nt
O=C(/C=C/c1ccc(F)cc1)NC(=S)NNC(=O)[C@H]1C[C@@H]1c1ccccc1	-17.3%	?	-14.4%	23.1µM*	18.3	-2.7%
COc1cc(Br)cc(/C=C/c2ccc3cccc(O)c3n2)c1OC	-0.8%	?	0.7%	?	1.6	-0.4%
